High-throughput results from PubChem BioAssay.
TGFb inhibitor: inhibitors of TGF-b signaling; HepG2 CAGA-GFP TGF-b/SMAD3 reporter, GFP fluorescence, 18 h; TGF-beta stimulated, 500 pg/mL final; Potency, µM (titrated, usually from 46.1 µM), most hits filed as inhibitors; 410,000 tested, 1.2% active; AID 588855; further: nearly all actives have a fitted effect of over 65% in size
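Smad-responsive CAGA-GFP expression was quantified in HEPG2 cells exposed to compounds and 500 pg/mL final TGF-beta for 18 h at 37 degrees C; unstimulated wells defined full inhibition.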
HepG2 viability: kills HepG2 cells in TGF-b inhibitor counter-screen; 410,000 tested, 0.76% active; AID 588856; Potency, µM (series often up to 46.1 µM), usual class: cytotoxic; HepG2 CAGA-GFP viability, ATP luminescence, 18 h
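HepG2 CAGA-GFP cells (1000/well, DMEM with 1% FBS) received compound, then TGF-beta at 500 pg/mL final, and were incubated 18 hours at 37 degrees C. Viability was read by CellTiter-Glo luminescence. Media-only wells were set as complete cell-killing and DMSO as no toxicity.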
IL1B secr inh: inflammasome signaling inhibition, IL-1 beta readout; activity change, % at 57.5 µM; THP-1 LPS/ATP IL-1B secretion, AlphaLISA, 16 h; active compounds read low; AID 743279; 360,000 tested, 4.7% active; in the data active means activity change below about -50%; inconclusive means mostly about -30% to -49%
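Secreted IL-1B measured by AlphaLISA bead assay after 16 h compound exposure of THP-1 cells; compounds (final up to 57.5 uM) added 1 h before LPS (250 ng/mL) and ATP (1.25 mM) stimulation; lower signal means less secretion.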
DT40 TDP1 no CPT: qHTS for Inhibitors of human tyrosyl-DNA phosphodiesterase 1 (TDP1): qHTS in cells in absence of CPT. DT40 Tdp1-/- hTDP1 cells, no CPT, ATP luminescence, 48 h. Potency, µM (highest dose often 46.2 µM), usual class: inhibitors. 420,000 tested, 15% active; further: nearly all actives have a fitted effect of over 55% in size
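Growth kinetics read by CellTiter-Glo luminescence after ≥48 hr at 37 °C. Cells: DT40 Tdp1-/- stably carrying human TDP1, 400 per well, compound exposure in the absence of CPT (DMSO vehicle).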
DT40 TDP1 CPT: growth inhibition of DT40 Tdp1-/-;hTDP1 cells with camptothecin (screen for TDP1 inhibitors); chicken DT40 Tdp1-/-;hTDP1 cells + 20 nM CPT, ATP luminescence, 48 h; Potency, µM (series often up to 46.2 µM), hits mostly inhibitors; 420,000 tested, 12% active; AID 686979; further: nearly all actives have a fitted effect of over 55% in size
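Cell growth measured by CellTiter-Glo luminescence after a minimum 48 h, 37 C compound exposure with 20 nM CPT in Tdp1-knockout DT40 cells stably expressing hTDP1, seeded 400/well; qHTS titration format.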
TDP1 inh: inhibitors of human tyrosyl-DNA phosphodiesterase TDP1. Potency, µM (top dose mostly 130 µM), most hits filed as inhibitors. 350,000 tested, 0.28% active. Q9NUW8. recombinant TDP1, AlphaScreen DNA substrate cleavage; further: nearly all actives have a fitted effect of over 40% in size
Target sequence (Q9NUW8 whole entry, looked up): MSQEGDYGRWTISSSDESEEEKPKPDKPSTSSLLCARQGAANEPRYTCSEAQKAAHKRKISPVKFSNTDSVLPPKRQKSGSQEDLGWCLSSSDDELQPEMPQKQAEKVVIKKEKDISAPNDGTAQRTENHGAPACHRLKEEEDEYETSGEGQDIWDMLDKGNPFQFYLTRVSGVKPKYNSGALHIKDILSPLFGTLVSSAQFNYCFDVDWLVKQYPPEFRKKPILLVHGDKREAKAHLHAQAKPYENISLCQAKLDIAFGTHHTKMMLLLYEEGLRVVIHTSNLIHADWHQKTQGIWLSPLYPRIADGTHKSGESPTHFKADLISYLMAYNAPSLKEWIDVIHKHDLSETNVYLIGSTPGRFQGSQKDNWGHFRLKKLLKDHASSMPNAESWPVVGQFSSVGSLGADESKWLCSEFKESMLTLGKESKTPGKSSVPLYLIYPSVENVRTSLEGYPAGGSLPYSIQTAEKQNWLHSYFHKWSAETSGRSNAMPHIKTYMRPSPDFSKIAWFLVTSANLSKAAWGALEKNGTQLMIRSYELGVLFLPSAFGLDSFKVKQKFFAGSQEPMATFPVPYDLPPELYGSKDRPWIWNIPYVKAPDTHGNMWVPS
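E. coli-derived human Tdp1, 1 nM final. Cpd preinc 15 min RT; substrate 15 nM final, 5 min RT; AS bead mix 10 ug/ml final, 10 min RT. Signal loss = tyrosine-FITC cleavage. No-enzyme wells = max signal.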
A number is an active result; - = inactive; ? = inconclusive; . = no result given; [ ] = another dose, or the depositor's remark. Hits are enriched below; roughly 18% of the tested compounds scored in any of these assays. Unless noted, the call rests on the fitted dose curve; in most records, active means well fitted curve in the direction sought with a large enough effect; inconclusive means small, poorly fitted or top-dose-only effect, or another doubt; inactive means no such curve, though single readings can be large; an effect the other way counts as inactive or inconclusive.

SMILES	TGFb inhibitor	HepG2 viability	IL1B secr inh	DT40 TDP1 no CPT	DT40 TDP1 CPT	TDP1 inh
Cc1cc(C)c(C#N)c(SCc2ccccc2[N+](=O)[O-])n1	-	-	-	?	-	-
COc1ccc(C(C)=O)cc1COC(=O)Cc1n[nH]c(=O)c2ccccc12	-	-	-	?	?	-
CCCNc1c(NC(=O)COc2ccc(Cl)cc2)c(=O)oc2ccccc12	-	-	-	?	?	-
CC(=O)N1CCc2cc(Br)cc(S(=O)(=O)CCC(=O)Nc3ccc(C)cc3Cl)c21	-	-	.	-	-	-
Cc1ccc(CNC(=O)CSc2nnc(CNC(=O)c3ccc(F)cc3)o2)cc1	-	-	-	-	-	.
O=[N+]([O-])c1cccc(OCCN2CCC(Cc3ccccc3)CC2)c1	-	-	-65.9	?	?	.
O=C(Cn1ncc2c3ccccc3n(Cc3ccc(F)cc3)c2c1=O)NCCCN1CCCCC1	-	-	.	-	-	-
Cc1cnc(C)c(-c2ccc3c(c2)CC(CNC(=O)Cc2c(C)[nH]c4ccccc24)O3)n1 (stereo not given)	.	.	.	0.92µM	0.52µM	.
CC(C)CCNC(=O)Nc1ccc2c(c1)N(C)C(=O)CS2	-	-	-	?	-	-
Cc1ccc(/C=N/n2cc(-c3ccccc3)[nH]c2=S)s1	-	-	-	5.2µM	8.2µM	-
COc1cc(OC)cc(C(=O)NCCc2csc(-c3cccc(C)c3)n2)c1	?	-	.	16.4µM	14.6µM	-
CN(C)CC(C)(O)c1ccc2c(c1)CN(Cc1cnn(-c3ccccc3)c1)CCO2 (stereo not given)	.	.	.	-	-[9.04 µM]	.
N#CC(=C1C=C(Br)C(=NO)C=C1Cl)c1ccc(Cl)cc1	-	-	?	2.6µM	4.6µM	.
O=C1NC(c2ccc3c(c2)OCO3)Oc2ccccc21 (stereo not given)	-	-	-	-	-	-
CCOC(=O)C1=CCN(S(=O)(=O)c2ccc(C)cc2)C1c1ccc(Cl)cc1 (stereo not given)	?	-	-	?	?	.
Cc1cc(C)cc(NC(=O)C(OC(=O)c2cc[n+]([O-])cc2)c2ccccc2)c1 (stereo not given)	-	-	-	-	?	-
C=CCSc1nc2ccccc2c(=O)n1C1CCOC(C)(C)C1 (stereo not given)	-	-	-	23µM	16µM	-
CCNc1ccc(S(=O)(=O)N(C)C)cc1NCC(=O)Nc1ccc(F)c(Cl)c1	?	-	-	20.6µM	11.6µM	-
COc1ccc2c(c1)OC[C@H]1[C@H]2N2C(=O)CN(Cc3ccccc3)C(=O)[C@@]2(C)[C@H]1c1ccccc1	?	-	-54.3	?	18.4µM	.
Cc1cc(=O)[nH]c(N/N=C/c2c(C)oc3ccccc23)n1	-	-	-	?	12µM	-
CCCc1cc(-c2n[nH]c(C)c2-c2ccc(C(=O)OCC)o2)c(O)cc1O	14µM	-	-	?	?	-
CCOC(=O)c1c(CNc2ccncc2)n(C)c2cc(Br)c(O)cc12	-	-	-	?	?	-
COc1ccccc1CNC(=O)C1CCN(Cc2cc3ccccc3n2Cc2cccc(C)c2)CC1	-	-	.	18µM	13µM	-
COCCNC(=O)Cn1cnc2c(cnn2-c2ccc(OC)cc2)c1=O	-	-	-	-	-	.
Cc1nc2c(-c3ccccc3)c[nH]n2c(=O)c1Cc1ccccc1	-	-	-	23.1µM	23.1µM	-
SMILES	TGFb inhibitor	HepG2 viability	IL1B secr inh	DT40 TDP1 no CPT	DT40 TDP1 CPT	TDP1 inh
COc1ccc(C(=O)N/N=C/c2ccc(OC)c(COc3ccc(F)cc3F)c2)cc1	-	-	-	18.4µM	?	-
Clc1ccc(C2=NN(c3ccccc3)C(c3ccco3)C2)cc1 (stereo not given)	-	-	-	-	-	?
CC1=CC(c2ccccc2)=NS(=O)(=O)N1	-	-	-104	-	-	-
CCc1cccc(NC(=O)Cc2ccc(OC)c(OC)c2)c1	-	-	-	13µM	?	-
COc1cc(C(=O)Nc2ccc3oc(-c4ccc(C)c(Br)c4)nc3c2)cc(OC)c1OC	-	-	.	8.2µM	21µM	-[12.3 µM]
CCOC(=O)Cn1c(=O)oc2cc(S(=O)(=O)N3CCN(c4ccc(Cl)cc4)CC3)ccc21	?	-	.	?	?	-
CCc1ccccc1N(CC(=O)N1CCCC1)S(C)(=O)=O	-	-	-	-	-	-
COc1ccc(NS(=O)(=O)c2c(C)nc3scc(C)n3c2=O)cc1	-	-	.	?	-	-
COc1ccc(C=C2OC(=O)C(C(C)=O)=C2O)cc1	-	-	-	16µM	?	.
Cc1cc(C)c(S(=O)(=O)Nc2ccccc2-c2ccccc2)c(C)c1	?	-	-	21µM	?	-
O=C1CCN(S(=O)(=O)c2ccccc2)CCN1CCOCc1ccc(Cl)cc1	-	-	-	-	-	.
CCc1nn(CCCC(=O)NCc2ccccc2C)c(=O)c2cc3occc3n12	-	-	-	-	-	-
Nc1c2c(nc3ccn(-c4ccccc4)c(=O)c13)CCCCC2	-	-	-58.3	?	-	-
COc1ccc(S(=O)(=O)NCc2ccc(C(=O)N3CCN(c4ccccn4)CC3)cc2)cc1	-	-	-	?	8.9µM	-
Cc1occc1C(=O)N1CCCC(N2CCN(c3cccc(Cl)c3)CC2)C1 (stereo not given)	-	-	-	?	?	-
Cc1cc(C)nc(SCC(=O)Nc2nc(-c3ccccc3)c(-c3ccccc3)o2)n1	-	-	-	23µM	?	-
O=C(c1ccco1)N1CCN(c2ncnc3c2nnn3Cc2ccccc2Cl)CC1	-	-	-	23.1µM	?	-
CCOC(=O)c1c(NC(=O)COc2ccccc2Br)sc2c1CCCCC2	-	-	.	?	?	-[2.28 µM]
Cc1ccc(N2CCN(c3nc4c(S(=O)(=O)c5ccc(C)c(C)c5)nnn4c4ccccc34)CC2)c(C)c1	-	-	.	-	-	-
Cc1nc(N2CCOCC2)c2nc(-c3ccccc3)n(CC(C)(C)CN(C)C)c2n1	.	.	.	.	.	-
COc1cccc2sc(N(Cc3cccnc3)C(=O)c3ccco3)nc12	?	-	.	?	16µM	-
